Sampled rows, rich in hits. Any-hit rate of the full collection: about 2.6%.
AmpC det inh: Promiscuous and Specific Inhibitors of AmpC Beta-Lactamase (assay with detergent); AID 584, 2007; purified AmpC, nitrocefin hydrolysis with detergent; 0.09% of 71,000 active; Potency, µM (titrated, usually from 28.7 µM), inactives show at the top dose activity change, negative = inhibition; active = well fitted curve in the direction sought with a large enough effect; inconclusive = small, poorly fitted or top-dose-only effect; note: % is set by controls: 0 for no effect and ±100 for the full control effect
Target sequence (P00811 whole entry, looked up): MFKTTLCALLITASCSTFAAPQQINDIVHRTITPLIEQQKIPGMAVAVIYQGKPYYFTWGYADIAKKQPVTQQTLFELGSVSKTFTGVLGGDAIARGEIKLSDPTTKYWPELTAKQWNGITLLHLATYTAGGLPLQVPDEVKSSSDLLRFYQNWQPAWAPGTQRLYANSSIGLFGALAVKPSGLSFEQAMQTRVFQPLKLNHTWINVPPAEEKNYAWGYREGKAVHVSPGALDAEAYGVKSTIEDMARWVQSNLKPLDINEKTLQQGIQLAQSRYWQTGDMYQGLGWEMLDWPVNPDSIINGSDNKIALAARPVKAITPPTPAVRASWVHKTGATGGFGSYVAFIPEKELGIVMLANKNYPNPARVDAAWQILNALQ
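E. coli AmpC (5.3 nM) in 20 mM phosphate pH 7.0 with 0.01% Triton X-100, preincubated 15 min RT with compound; nitrocefin (2 uL of 800 uM stock) hydrolysis followed by 480 nm absorbance every 20 s over 4 min.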
AmpC inh no det: Promiscuous and Specific Inhibitors of AmpC Beta-Lactamase (assay without detergent). Potency, µM (top dose mostly 28.7 µM), without a hit: at the highest dose activity change, negative = inhibition. AmpC nitrocefin hydrolysis, absorbance 480 nm, no detergent. AID 585, 2007. 1.8% of 71,000 active. P00811; note: % of control where 0% means no effect
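AmpC in 20 mM phosphate buffer pH 7.0 was preincubated 15 min at room temperature with compounds. Nitrocefin (800 uM stock) was then added and hydrolysis followed at 480 nm every 20 s for 4 min.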
Anthrax LT inh: qHTS Assay for Anthrax Lethal Toxin Internalization; AID 912, 2007; Cells, anthrax lethal toxin internalization, FRET ratio (460/530); Potency, µM (top dose mostly 40 µM), for the others: top-dose activity change, negative = inhibition, hits mostly inhibitors; 0.67% of 70,000 active; note: % is set by controls: 0 for no effect and ±100 for the full control effect; nearly all actives have a fitted effect of over 50% in size
Prx2 Sm inh: Schistosoma Mansoni Peroxiredoxins (Prx2). Schistosoma mansoni peroxiredoxin 2 (Prx2). S. mansoni Prx2 activity coupled to TGR/GSH (TGR is thioredoxin glutathione reductase), NADPH fluorescence loss, qHTS. Potency, µM. 0.07% of 65,000 active
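qHTS, coupled TGR/Prx2 format; 15 min compound preincubation at RT; reaction started with H2O2 (2.5 mM aliquot); kinetic NADPH fluorescence decrease, ex 365/em 450 nm.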
* hit, by the source's call; ! = a repeat was not active; [ ] = another dose, or the depositor's remark. Unless noted, calls come from the whole dose curve. Potency is the fitted concentration of half-maximal effect.

Screening CC1=C(C(=O)NC2CCCCC2C)C2(CCC(C)CC2)OC1=O (stereo not drawn) returned AmpC det inh 2.5%, AmpC inh no det 23.6%, Anthrax LT inh -16.6% and Prx2 Sm inh >57.
C[C@@H]1O[C@@H](O[C@H]2C[C@@H](O)[C@]3(CO)[C@@H]4[C@@H](O)C[C@]5(C)[C@H](C6=CC(=O)OC6)CC[C@@]5(O)[C@H]4CC[C@@]3(O)C2)[C@H](O)[C@H](O)[C@@H]1O was read as AmpC det inh -4.2%, AmpC inh no det -9.3%, Anthrax LT inh inconclusive and Prx2 Sm inh >57.
Screening CO/N=C(\C(=O)N[C@@H]1C(=O)N2C(C(=O)O)=C(COC(C)=O)CS[C@@H]12)c1csc(N)n1 returned AmpC det inh 1.26µM*, AmpC inh no det 1.26µM*!, Anthrax LT inh 3.1%[3.58 µM] and Prx2 Sm inh >57.
For CN(C)C(=O)c1ccc(-c2cncnc2Nc2ccc(F)cc2)cc1 the results were AmpC det inh 9.9%, AmpC inh no det 18.4%, Anthrax LT inh 10.4% and Prx2 Sm inh >57.
COc1cccc(-c2cc(C(=O)Nc3ccc(OC)c(OC)c3)no2)c1 was read as AmpC det inh -5.2%, AmpC inh no det 31.7%, Anthrax LT inh -13.4% and Prx2 Sm inh >57.
O=C1CCc2cc(S(=O)(=O)NC(C(=O)NCc3cccnc3)c3ccccc3)ccc2N1 (stereo not drawn) was read as AmpC det inh 11.8%, AmpC inh no det 3.98µM*[single pt active], Anthrax LT inh 1.1% and Prx2 Sm inh >57.
For Nc1nc(N)nc(CCCCc2nc(N)nc(N)n2)n1 the results were AmpC det inh -1.8%[5.75 µM], AmpC inh no det 3.8%[5.75 µM], Anthrax LT inh 11.7%[8 µM] and Prx2 Sm inh >57.
Screening CN1/C(=C/C(=O)c2nc(S(C)(=O)=O)ncc2Cl)C(C)(C)c2ccccc21 returned AmpC det inh -1.6%, AmpC inh no det 31.8%, Anthrax LT inh 12.6µM* and Prx2 Sm inh >57.
Screening COc1cccc(Cn2nnc(C(=O)Nc3ccc(C)cc3)c2N)c1 returned AmpC det inh 12.1%, AmpC inh no det 3.98µM*[single pt active], Anthrax LT inh 1.2% and Prx2 Sm inh >57.
C/C(=N/S(=O)(=O)c1ccc(Cl)c(Cl)c1)OCC(C)(C)C was read as AmpC det inh -3.5%[5.75 µM], AmpC inh no det 1.4%[5.75 µM], Anthrax LT inh -0.4%[8 µM] and Prx2 Sm inh >57.
CN1CCN(c2ncc3nc(-c4cc(F)cc(F)c4)c(=O)n(CCc4ccccc4)c3n2)CC1 was read as AmpC det inh -2.0%, AmpC inh no det 90.3%, Anthrax LT inh inconclusive and Prx2 Sm inh >57.
For Cn1c(=O)c2[nH]c(CS(=O)(=O)Cc3nc4c([nH]3)c(=O)n(C)c(=O)n4C)nc2n(C)c1=O the results were AmpC det inh -0.7%[5.75 µM], AmpC inh no det 3.7%[5.75 µM], Anthrax LT inh 1.9%[8 µM] and Prx2 Sm inh >57.
Screening Cc1cc(-c2ccccc2)n2ncc(C#N)c2n1 returned AmpC det inh 13.1%, AmpC inh no det 3.98µM*[single pt active], Anthrax LT inh -12.8% and Prx2 Sm inh >57.
Screening O=C(CN1CCN(c2ccccc2)CC1)Nc1nnc(-c2ccccc2)s1 returned AmpC det inh -2.2%, AmpC inh no det -8.5%, Anthrax LT inh -1.0% and Prx2 Sm inh >57.
Cc1ccc2nc(SCC(=O)NCc3ccco3)c(C#N)cc2c1 was read as AmpC det inh 8.8%, AmpC inh no det 15.8µM*[single pt active], Anthrax LT inh -13.1% and Prx2 Sm inh >57.
For CCCCn1c(=S)[nH]c2c(oc3ccc(Cl)cc32)c1=O the results were AmpC det inh 1.0%, AmpC inh no det 6.31µM*, Anthrax LT inh 22.0% and Prx2 Sm inh >57.
Screening COc1ccc(OC)c(CCNC(=O)CC2Oc3ccccc3NC2=O)c1 (stereo not drawn) returned AmpC det inh 10.4%, AmpC inh no det 14.5%, Anthrax LT inh -6.9% and Prx2 Sm inh >57.
Cc1nn2cc(-c3ccc(-c4ccccc4)cc3)nc2s1 was read as AmpC det inh -2.8%, AmpC inh no det 12.6µM*, Anthrax LT inh 1.0% and Prx2 Sm inh >57.
Screening C[C@@H]1O[C@H]1P(=O)(O)O returned AmpC det inh 18.0%, AmpC inh no det 1.4%, Anthrax LT inh 8.2% and Prx2 Sm inh >57.
For COc1ccc(C(=O)NCC(=O)NC2=NCCS2)cc1 the results were AmpC det inh 13.2%, AmpC inh no det 3.98µM*[single pt active], Anthrax LT inh 3.5% and Prx2 Sm inh >57.
For N#Cc1c(N)oc(-c2ccc3c(c2)OCO3)c1-c1ccc2c(c1)OCO2 the results were AmpC det inh -1.8%, AmpC inh no det 10µM*, Anthrax LT inh 4.9% and Prx2 Sm inh >57.
`CN(C)c1ccc(-c2cncnc2NCc2cccs2)cc1` gave AmpC det inh 7.8%, AmpC inh no det 13.5%, Anthrax LT inh -17.6% and Prx2 Sm inh >57.
Cn1c(NCc2ccccc2Cl)nc2ccccc21 was read as AmpC det inh 10.4%, AmpC inh no det 3.98µM*[single pt active], Anthrax LT inh -23.9% and Prx2 Sm inh >57.
